# Results filed as inconclusive are left out. A call without a number means that no potency is given here. Active and inactive are the calls of the source. The call rests on the fitted dose curve; in most records, active means well fitted curve in the direction sought with a large enough effect; inconclusive means small, poorly fitted or top-dose-only effect, or another doubt; inactive means no such curve, though single readings can be large; an effect the other way counts as inactive or inconclusive.
# Experiments:
# [1] = UWB1.289-WTBRCA1 Cancer Cell Toxicity qHTS against the NCATS CANVASS Library (AID 1347354); conditions: UWB1.289-WTBRCA1 viability, CellTiter-Glo luminescence, 72 h; at 76 µM (top of the series) unless noted
# Method in brief: (§1)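 Luminescent ATP read-out (CellTiter-Glo, 15min at room temperature) measures survival after cells face an 11-point compound series for 72 hours at 37 degrees C/5% CO2.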
# [2] = HEK-293 Cancer Cell Toxicity qHTS against the NCATS CANVASS Library (AID 1347355); conditions: outcome: dose series up to 91.4 µM; further: nearly all actives have a fitted effect of over 65% in size
# Method in brief: as §1
# [3] = HPAF-II 24hr Apoptosis Induction qHTS against the NCATS CANVASS Library (AID 1347356)
# Method in brief: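 Luminescent caspase-3/7 signal (DEVD substrate, Caspase-Glo) served as read-out, taken 15 min after reagent addition to HPAF-II cells exposed 24 h to compounds.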
# [4] = HEK293 18hr Apoptosis Induction qHTS against the NCATS CANVASS Library (AID 1347357)
# Method in brief: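 Luminescent caspase-3/7 signal is measured in HEK293 cells exposed for 18 hours to an 11-point concentration series; doxorubicin serves as the plate control.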
# [5] = HPAF-II 12hr Apoptosis Induction qHTS against the NCATS CANVASS Library (AID 1347358)
# Method in brief: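 500 HPAF-II cells/well; cmpds 11-pt; 12 hr, 37 degrees C/5% CO2; Caspase-Glo 3/7 added, 15 min RT dark; luminescence read. Doxorubicin titration as control.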
# [6] = HEK293 24hr Apoptosis Induction qHTS against the NCATS CANVASS Library (AID 1347359)
# Method in brief: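 HEK293 cells (500/well, DMEM + 10% FBS) were exposed to compounds in an 11-point series for 24 hours at 37 degrees C, then caspase-3/7 activity was read by Caspase-Glo DEVD luciferase luminescence after 15 min.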
# [7] = HPAF-II 18hr Apoptosis Induction qHTS against the NCATS CANVASS Library (AID 1347360)
# Method in brief: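 Apoptosis was scored as caspase-3/7 activity in HPAF-II pancreatic cancer cells treated 18 hours with an 11-point concentration series.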
# [8] = HEK293 12hr Apoptosis Induction qHTS against the NCATS CANVASS Library (AID 1347361)
# Method in brief: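 Apoptosis in HEK293 was scored as caspase-3/7 luminescence following 12 h treatment with a compound concentration series in qHTS format.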
# [9] = tested on: NAD(P)H diaphorase (Clostridium kluyveri); assay: Diaphorse counterscreen qHTS: Assay Interference Panel against the NCATS CANVASS Library (AID 1347362)
# Method in brief: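 Clostridium kluyveri diaphorase in PBS with 0.01% Tween-20 was preincubated 15 min at room temperature in the dark with compounds (11-point series). Resorufin fluorescence (ex 525/20, em 598/25) was read 5 min after adding resazurin/NADH.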
# [10] = biological target: Luciferin 4-monooxygenase (Photinus pyralis) (UniProt P08659); assay: Firefly luciferase counterscreen qHTS: Assay Interference Panel against the NCATS CANVASS Library (AID 1347363)
# Sequence of Luciferin 4-monooxygenase (Photinus pyralis) (P08659 whole entry, looked up): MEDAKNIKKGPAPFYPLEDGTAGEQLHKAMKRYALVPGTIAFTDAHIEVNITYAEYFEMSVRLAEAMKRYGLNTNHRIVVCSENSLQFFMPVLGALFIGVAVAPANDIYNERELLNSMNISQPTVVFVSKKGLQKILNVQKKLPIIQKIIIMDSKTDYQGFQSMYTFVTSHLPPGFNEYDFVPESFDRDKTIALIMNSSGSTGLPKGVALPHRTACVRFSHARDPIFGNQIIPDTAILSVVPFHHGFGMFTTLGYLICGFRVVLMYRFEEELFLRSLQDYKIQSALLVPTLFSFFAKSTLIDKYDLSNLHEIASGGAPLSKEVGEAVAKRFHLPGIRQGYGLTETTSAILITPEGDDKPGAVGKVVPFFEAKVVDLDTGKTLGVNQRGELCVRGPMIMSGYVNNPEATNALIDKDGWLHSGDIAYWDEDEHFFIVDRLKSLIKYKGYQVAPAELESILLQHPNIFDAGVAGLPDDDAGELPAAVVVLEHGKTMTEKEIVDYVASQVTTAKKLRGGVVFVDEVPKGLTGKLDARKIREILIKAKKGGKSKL
# Method in brief: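 Purified P. pyralis luciferase was added to compounds (11-point series) preincubated 15 min at room temperature with substrate containing 0.013 mM D-luciferin and 0.013 mM ATP; luminescence was read after 5 min.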
# [11] = KB-8-5-11 Cancer Cell Toxicity qHTS against the NCATS CANVASS Library (AID 1347364); conditions: outcome: dose series up to 91.4 µM; further: nearly all actives have a fitted effect of over 75% in size
# Method in brief: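 Plate 500 KB-8-5-11 cells per well in DMEM + 10% FBS, add compounds by pin transfer, incubate 72 hr at 37C. Add CellTiter-Glo, wait 10 minutes at room temperature, read luminescence.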
# [12] = SDT Cancer Cell Toxicity qHTS against the NCATS CANVASS Library (AID 1347365); further: nearly all actives have a fitted effect of over 60% in size; further: potency means the concentration at half of the fitted maximal effect
# Method in brief: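 qHTS, SDT dog glioma line, 500 cells/well; cpds 11 pts; 72 hr, 37C, 5% CO2; CellTiterGlo ATP luminescence.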
# [13] = KB-3-1 Cancer Cell Toxicity qHTS against the NCATS CANVASS Library (AID 1347366); conditions: outcome: dose series up to 46.1 µM; further: nearly all actives have a fitted effect of over 75% in size
# Method in brief: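 Seed KB-3-1 cells at 500/well in DMEM with 10% FBS, add compounds, incubate 72 hr at 37C and 5% CO2, then add CellTiter-Glo and read luminescence after 10 minutes.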
# [14] = qHTS for ATAD5 Agonist screened against the NCATS CANVASS Library (AID 1347367);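 further: luciferase reporter driven by ATAD5 which rises upon DNA damage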
# Method in brief: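 Step one plated reporter cells and let them acclimate 5hr. Step two pinned compounds with MMS as positive and 0.46% DMSO as negative control. After 16hr incubation, fluorescence viability then luminescence were read.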
# [15] = G06 Cancer Cell Toxicity qHTS against the NCATS CANVASS Library (AID 1347368); further: nearly all actives have a fitted effect of over 60% in size
# Method in brief: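 Dog G06 glioma line, 500 cells/well; cpds pin-transferred, 11-pt; 72 hr, 37C/5% CO2; CellTiterGlo luminescence (ATP) endpoint.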
# [16] = MCF7 Cancer Cell Toxicity qHTS against the NCATS CANVASS Library (AID 1347369); conditions: outcome: dose series up to 91.3 µM
# Method in brief: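 Cytotoxicity is measured by ATP content: MCF7 cells at 500 per well receive an 11-point compound series and, after 72 hr at 37C, are lysed with CellTiterGlo for luminescence.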
# [17] = qHTS for ATAD5 Antagonist screened against the NCATS CANVASS Library (AID 1347370);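 further: HEK293T cells carrying an ATAD5 luciferase reporter co-treated with 10 µM 5-fluorouridine; nearly all actives have a fitted effect of over 65% in size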
# Method in brief: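 HEK293T cells with stably integrated ATAD5-luciferase reporter, 2000/well, 5 h attachment; compounds plus 10 µM 5-fluorouridine, 16 h at 37 °C. Luciferase luminescence read, with CellTiter-Fluor viability read first.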
# [18] = J3T Cancer Cell Toxicity qHTS against the NCATS CANVASS Library (AID 1347371); conditions: outcome: dose series up to 91.4 µM
# Method in brief: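 Cells plated at 500 per well, compounds pin-transferred, plates incubated 72 hr at 37C, then CellTiterGlo added and luminescence read to measure ATP content.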
# [19] = biological target: Nuclear receptor subfamily 1 group I member 3 (Homo sapiens) (UniProt Q14994); assay: qHTS for Constitutive Androstane Receptor (CAR) Antagonist screened against the NCATS CANVASS Library (AID 1347372);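 further: cells stimulated with 50 nM CITCO agonist so inhibition reflects antagonism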
# Sequence of Nuclear receptor subfamily 1 group I member 3 (Homo sapiens) (Q14994 whole entry, looked up): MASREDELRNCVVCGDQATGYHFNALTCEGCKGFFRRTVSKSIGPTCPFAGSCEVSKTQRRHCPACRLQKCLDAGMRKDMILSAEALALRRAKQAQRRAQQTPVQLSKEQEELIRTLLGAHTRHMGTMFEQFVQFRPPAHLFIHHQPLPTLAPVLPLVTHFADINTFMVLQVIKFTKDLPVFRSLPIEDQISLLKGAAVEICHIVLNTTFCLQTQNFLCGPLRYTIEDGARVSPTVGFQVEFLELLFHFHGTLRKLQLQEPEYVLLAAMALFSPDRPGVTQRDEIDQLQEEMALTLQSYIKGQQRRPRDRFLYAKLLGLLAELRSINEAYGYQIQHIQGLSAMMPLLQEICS
# Method in brief: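 HepG2 cells stably carrying hCAR and a CYP2B6-2.2kb luciferase reporter were exposed to compounds plus 50 nM CITCO for 24hr at 37C. CAR activity was read by ONE-Glo luminescence, with viability measured first by CellTiter-Fluor.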
# [20] = biological target: Nuclear receptor subfamily 1 group I member 3 (Homo sapiens) (UniProt Q14994); assay: qHTS for Constitutive Androstane Receptor (CAR) Agonist screened against the NCATS CANVASS Library (AID 1347373);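 further: every well also contained 1.5 µM PK11195 alongside the test compound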
# Method in brief: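 HepG2-hCAR-CYP2B6 cells, 2500/well, attached 4hr; cpd + PK11195 1.5uM final; 24hr 37C 5% CO2. CellTiter-Fluor viability read, then ONE-Glo luminescence for CAR activation.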
SMILES,outcome [1],outcome [2],outcome [3],outcome [4],outcome [5],outcome [6],outcome [7],outcome [8],outcome [9],outcome [10],outcome [11],Potency [12],outcome [13],outcome [14],outcome [15],outcome [16],outcome [17],outcome [18],outcome [19],outcome [20]
O=C(O)Cc1c[nH]c2ccc(O)cc12,inactive,inactive,inactive,inactive,inactive,inactive,inactive,inactive,inactive,inactive,inactive,inactive,inactive,inactive,inactive,inactive,inactive,inactive,inactive,inactive
CC(=O)NCCc1c[nH]c2ccc(O)cc12,inactive [at 38.3 µM],inactive,inactive,inactive,inactive,inactive,inactive,inactive,,inactive,inactive,1480 nM (active),inactive,inactive,,inactive,inactive,inactive,inactive,inactive
